Assay [1] can be described thus: qHTS assay to identify small molecule agonists of the vitamin D receptor (VDR) signaling pathway - cell viability counter screen (AID 743224). Note: nearly all actives have a fitted effect of over 50% in size. A digest of the protocol: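 Plated VDR-bla cells (4 h, 37C) received compound, incubated 16 h, then LiveBLAzer substrate 2 h RT; CellTiter-Glo added afterwards, luminescence read at 30 min.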
Assay [2] is described as follows: qHTS assay to identify small molecule antagonists of the vitamin D receptor (VDR) signaling pathway - cell viability counter screen (AID 743225). Note: nearly all actives have a fitted effect of over 50% in size. In outline: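 Viability counter screen run in the same wells as the beta-lactamase reporter assay: HEK 293T VDR-UAS-bla cells, 16 h compound exposure at 37C with 3 nM (final) 1-alpha,25-dihydroxyvitamin D3. CellTiter-Glo luminescence, 30 min, room temperature.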
In general terms: Quantitative high-throughput screening tests each substance at several concentrations.

The nature of assay [3]: qHTS assay to identify small molecule agonists of the NFkB signaling pathway (AID 1159509; active = well fitted curve in the direction sought with a large enough effect in the signal ratio in the repeat runs, not every such curve was filed as active; the % refers to the signal ratio). A digest of the protocol: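 After overnight attachment, reporter cells received test compounds, DMSO or positive controls and were incubated 5 hr at 37 C. FRET substrate was then added for 1.5 hr at room temperature before dual-emission fluorescence reading.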
The nature of assay [4]: qHTS assay to identify small molecule agonists of the NFkB signaling pathway - cell viability counter screen (AID 1159515; calls by dose curve; note: nearly all actives have a fitted effect of over 55% in size). In outline: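 Using the same wells as the NFkB reporter read, ME-180 NFkB-bla cells given compounds for 5 hr were assessed for viability via CellTiter-Glo, with luminescence taken after a 30 min room-temperature incubation.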
Assay [5] can be described thus: qHTS assay to identify small molecule agonists of the endoplasmic reticulum stress response signaling pathway - cell viability counter screen (AID 1159517; calls by dose curve;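 note: HeLa cells carrying an ER stress response element beta-lactamase reporter; nearly all actives have a fitted effect of over 50% in size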). In outline: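 Luminescence readout: CellTiter-Glo, 30 min RT, same wells as the ESRE-bla reporter read. HeLa ESRE-bla, 1,500 cells/well, o/n 37 C; cpd 5 hr 37 C/5% CO2.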
A short description of assay [6]: qHTS assay to identify small molecule antagonists of the retinoid-related orphan receptor gamma (ROR-gamma) signaling pathway - cell viability counter screen (AID 1159520). Note: nearly all actives have a fitted effect of over 50% in size. A digest of the protocol:
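Tet-on ROR gamma CHO cells (1,000/well) were plated 4 hr, given compounds in DMSO for 2 hr at 37 C, then induced with 1 uM final doxycycline for 16 hr. Viability was read as ATP by CellTiter-Glo luminescence after 30 min.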

Assay [7] deals with Nuclear receptor ROR-gamma (Homo sapiens) (UniProt P51449). The assay can be described thus: qHTS assay to identify small molecule antagonists of the retinoid-related orphan receptor gamma (ROR-gamma) signaling pathway (AID 1159521). A digest of the protocol:
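Luminescence readout (ONE-Glo, 30 min RT) after 16 h doxycycline induction; loss of signal scored as antagonism. CHO cells with TET-inducible RORγ and RORE-LUC reporter; compounds added 2 h before 1 uM final doxycycline.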

Assay [8] in a line: qHTS assay to identify small molecule agonists of the AP-1 signaling pathway - cell viability counter screen (AID 1159525; calls by dose curve; note: nearly all actives have a fitted effect of over 55% in size). In outline:
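ME-180 AP-1-bla, 2500 cells/well, Opti-MEM + 0.5% dialyzed FBS; overnight 37 °C; cpd 15-pt titration, 5 h 37 °C; CellTiter-Glo 30 min RT; luminescence read; normalised to TOAB and DMSO controls.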

Assay [9] can be described thus: qHTS assay to identify small molecule agonists of the AP-1 signaling pathway (AID 1159526; calls by dose curve).
For assay [10], the target named is Retinoic acid receptor RXR-alpha (Homo sapiens) (UniProt P19793). The assay can be described thus: qHTS assay to identify small molecule agonists of the RXR signaling pathway (AID 1159527; calls by dose curve; note: nearly all actives have a fitted effect of over 35% in size; note: potency is the fitted concentration of half-maximal effect). In outline: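 Agonist mode; 9-cis retinoic acid positive control. HEK 293T UAS-bla reporter cells, 2% charcoal-stripped FBS, 16 hr compound exposure at 37 C/5% CO2. LiveBLAzer B/G FRET substrate 2 hr RT; ex 405, em 460/530 nm.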

A short description of assay [11]: qHTS assay to identify small molecule antagonists of the retinoid acid receptor (RAR) signaling pathway - cell viability counter screen (AID 1159551). Note: nearly all actives have a fitted effect of over 35% in size. In outline: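 Retinol-stimulated (1 uM final) C3RL4 cells, compound 6 h, 37 C; readout CellTiter-Glo luminescence (ATP) after 30 min RT incubation.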
Assay [12] in a line: qHTS assay to identify small molecule antagonists of the retinoic acid receptor (RAR) signaling pathway (AID 1159552; note: nearly all actives have a fitted effect of over 50% in size). A digest of the protocol: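 Luminescence from a RARE luciferase reporter in C3RL4 cells served as read-out. Cells received compounds together with 1 uM final retinol and incubated 6 hr at 37 C before detection reagent was added for 30 min at room temperature.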

A short description of assay [13]: qHTS assay to identify small molecule agonists of the retinoic acid receptor (RAR) signaling pathway (AID 1159553). The settings on record: C3RL4 RARE luciferase reporter, agonist, 6 h; activation: at 73.3 µM (top of the series). A digest of the protocol:
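Reporter readout comes from luciferase under RARE control in C3RL4 cells; compound exposure lasts 6 hr at 37 C in 5% CO2, and luminescence is recorded following a 30 min room-temperature incubation with reagent.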

Assay [14] is described as follows: qHTS assay to identify small molecule antagonists of the estrogen related receptor (ERR) signaling pathway from Tox21 library - cell viability counter screen (AID 1224834). Note: nearly all actives have a fitted effect of over 30% in size. Note: potency is the fitted concentration of half-maximal effect. A digest of the protocol:
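After 17.5 h of compound exposure at 37 C, ERR cells are incubated with CellTiter-Fluor for 30 min and fluorescence intensity serves as the viability measure.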

A short description of assay [15]: qHTS assay to identify small molecule agonists of the constitutive androstane receptor (CAR) signaling pathway - cell viability counter screen (AID 1224836). Note: nearly all actives have a fitted effect of over 45% in size. A digest of the protocol:
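Viability read-out: CellTiter-Fluor fluorescence after 23 h compound exposure at 37 C/5% CO2 in double-stable HepG2-CYP2B6-hCAR cells, with PK11195 present at 0.75 uM final; compounds tested in 15-point titration.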

A short description of assay [16]: qHTS assay to identify small molecule antagonists of the constitutive androstane receptor (CAR) signaling pathway - cell viability counter screen (AID 1224837). Note: nearly all actives have a fitted effect of over 45% in size. A digest of the protocol: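 Counter screen run in HepG2-CYP2B6-hCAR cells: 4 hr settle, compound titration (15 concentrations) with 50 nM CITCO, 23 hr at 37 C/5% CO2, CellTiter-Fluor fluorescence.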
The nature of assay [17]: qHTS assay to identify small molecule agonists of the RXR signaling pathway - cell viability counter screen (AID 1159529). Note: nearly all actives have a fitted effect of over 50% in size. In outline: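 Luminescence from CellTiter-Glo (30 min, RT) measured viability in the same wells as the beta-lactamase reporter readout. Cells: GeneBLAzer RXR-alpha HEK 293T, 2% charcoal-stripped FBS. Compound exposure 16 hr, 37 C.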
In assay [18] the target is Luciferin 4-monooxygenase (Photinus pyralis) (UniProt P08659). As to the kind of experiment: qHTS assay to identify small molecule inhibitors of firefly luciferase (AID 1224835). Note: nearly all actives have a fitted effect of over 25% in size. Note: potency is the fitted concentration of half-maximal effect. In outline: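 Quantitative HTS format; KM concentrations of both substrates. Purified P. pyralis FLuc activity quantified from luminescence images.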
Assay [19] addresses Nuclear receptor subfamily 1 group I member 3 (Homo sapiens) (UniProt Q14994). As to the kind of experiment: qHTS assay to identify small molecule antagonists of the constitutive androstane receptor (CAR) signaling pathway (AID 1224838).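 Note: HepG2 cells stably expressing hCAR with CYP2B6 luciferase reporter stimulated by CITCO; nearly all actives have a fitted effect of over 40% in size.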 A digest of the protocol:
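Cell line: HepG2 double-stable for hCAR and CYP2B6-2.2kb reporter. Agonist: CITCO, 50 nM final. Compounds: 15 concentrations, 24 h, 37 C. Detection: ONE-Glo luminescence.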

Records with an inconclusive call do not appear. Unmarked numbers belong to inactive results. Calls of active or inactive are those of the source. Unless noted, calls come from the whole dose curve; as a rule, active = well fitted curve in the direction sought with a large enough effect in the repeat runs; inconclusive = weak or mixed curves; inactive = no such curve, though single readings can be large; an effect the other way counts as inactive or inconclusive.

Sequence of Luciferin 4-monooxygenase (Photinus pyralis) (P08659 whole entry, looked up): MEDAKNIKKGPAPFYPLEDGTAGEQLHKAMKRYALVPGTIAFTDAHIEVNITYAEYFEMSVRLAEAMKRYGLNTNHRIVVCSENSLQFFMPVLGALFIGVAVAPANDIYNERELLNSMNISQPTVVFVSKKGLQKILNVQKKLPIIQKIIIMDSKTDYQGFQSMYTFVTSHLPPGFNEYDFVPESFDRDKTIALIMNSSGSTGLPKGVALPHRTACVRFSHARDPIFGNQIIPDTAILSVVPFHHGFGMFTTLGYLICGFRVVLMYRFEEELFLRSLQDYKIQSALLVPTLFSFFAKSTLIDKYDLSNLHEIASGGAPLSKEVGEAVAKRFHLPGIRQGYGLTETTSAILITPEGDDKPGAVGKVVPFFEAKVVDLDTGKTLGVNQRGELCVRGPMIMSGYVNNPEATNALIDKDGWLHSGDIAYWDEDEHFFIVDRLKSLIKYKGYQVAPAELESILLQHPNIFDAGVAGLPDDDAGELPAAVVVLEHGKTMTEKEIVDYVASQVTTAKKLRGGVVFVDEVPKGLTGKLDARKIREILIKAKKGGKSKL
Sequence of Retinoic acid receptor RXR-alpha (Homo sapiens) (P19793 whole entry, looked up): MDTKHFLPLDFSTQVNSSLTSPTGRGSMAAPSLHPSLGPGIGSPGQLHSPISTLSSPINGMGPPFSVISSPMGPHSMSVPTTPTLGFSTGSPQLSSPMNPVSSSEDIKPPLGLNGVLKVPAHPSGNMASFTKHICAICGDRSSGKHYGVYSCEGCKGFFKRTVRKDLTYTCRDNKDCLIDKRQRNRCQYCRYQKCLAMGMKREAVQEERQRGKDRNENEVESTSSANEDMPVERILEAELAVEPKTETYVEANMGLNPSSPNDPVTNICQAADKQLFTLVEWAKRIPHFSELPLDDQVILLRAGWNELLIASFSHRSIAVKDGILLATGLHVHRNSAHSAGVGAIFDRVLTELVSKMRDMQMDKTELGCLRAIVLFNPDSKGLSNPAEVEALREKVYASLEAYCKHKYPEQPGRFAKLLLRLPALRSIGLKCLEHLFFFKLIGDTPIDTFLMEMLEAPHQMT
Sequence of Nuclear receptor subfamily 1 group I member 3 (Homo sapiens) (Q14994 whole entry, looked up): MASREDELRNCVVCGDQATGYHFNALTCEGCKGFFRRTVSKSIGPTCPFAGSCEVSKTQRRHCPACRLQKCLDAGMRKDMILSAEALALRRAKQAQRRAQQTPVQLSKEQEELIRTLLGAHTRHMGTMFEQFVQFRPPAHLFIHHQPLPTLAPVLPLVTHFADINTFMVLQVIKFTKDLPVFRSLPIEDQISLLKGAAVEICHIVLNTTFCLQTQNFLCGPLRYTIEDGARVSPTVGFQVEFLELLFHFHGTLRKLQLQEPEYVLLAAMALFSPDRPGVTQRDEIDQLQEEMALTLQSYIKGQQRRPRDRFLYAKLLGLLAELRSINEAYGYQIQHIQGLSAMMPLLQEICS

Regarding `CC(=O)OC[C@H]1O[C@@H](OC(C)=O)[C@H](OC(C)=O)[C@@H]1OC(C)=O`, the call in [1], in [2], in [3], in assay [4], in assay [5] and in [6] was inactive. The result in assay [7], in [8], in [9], in [11] and in assay [15] was inactive. Further, the Potency result in assay [10], in [12], in assay [13], in [14] and in [16] was “inactive” in each case.

`O=C(O)c1c(Cl)ccc(Cl)c1Cl`: the result in [1], in [2], in [3], in assay [4], in assay [6] and in assay [7] was inactive. The outcome in assay [8], in assay [9], in assay [17], in assay [11] and in assay [15] was inactive. The Potency in assay [10] was 15.5 µM (active). Besides, the Potency entry in assay [12], in [13], in assay [14], in assay [18], in [16] and in [19] was “inactive” in each case.

For `CCCCCCCCCCCCCC(=O)OC`, the result in assay [1], in assay [2], in [3], in assay [4], in assay [5] and in [6] was inactive. Also, the compound was called inactive in [7], in assay [9], in assay [17], in [11] and in [15]. For the same compound, the Potency entry in assay [10], in assay [12], in [13], in [14], in [18] and in assay [16] was “inactive” throughout.

Turning to `CCN1CN(CC)CN(CC)C1`, the result in assay [1], in [2], in [3], in assay [4], in [5] and in assay [6] was inactive. The compound was classed as inactive in assay [7], in [8], in assay [9], in [17], in assay [11] and in assay [15]. Moreover, the Potency result in assay [10], in assay [12], in assay [13], in assay [14], in assay [18] and in [16] was “inactive” each time.

For the compound `Cc1cccc(Nc2ccncc2S(=O)(=O)NC(=O)NC(C)C)c1`, the call in assay [1], in assay [2], in assay [3], in [4], in assay [5] and in assay [6] was inactive. The compound was classed as inactive in [7], in assay [8], in [9], in assay [11] and in assay [15]. The Potency entry in assay [10], in assay [12], in [13], in [14], in assay [18] and in [16] was “inactive” in each case.

On to `CC1=NN(c2ccc(S(=O)(=O)O)cc2)C(=O)C1N=Nc1ccccc1` (stereo not given), for which the call in assay [1], in assay [2], in assay [3], in assay [4], in assay [6] and in assay [7] was inactive. For the same compound, the call in assay [9], in assay [17] and in assay [11] was inactive. The Potency entry in [10], in assay [12] and in assay [19] was “inactive” throughout. The values for the Potency in [14] and in [18] were 54.5 µM (active) and 71 µM (active), respectively.

Regarding `Cc1nc2n(c(=O)c1CCN1CCC(C(=O)c3ccc(F)cc3)CC1)CCS2`, the call in assay [1], in [2], in [3], in assay [4], in [6] and in assay [7] was inactive. Besides, the call in assay [8], in [9], in [17], in assay [11] and in [15] was inactive. For the same compound, the Potency result in assay [10], in [12], in assay [13], in [14], in [18] and in assay [16] was “inactive” throughout.

With `CCCCCCCCCCC`, the call in assay [1], in [2], in [3], in assay [4], in [5] and in assay [6] was inactive. Also, the call in assay [7], in [8], in assay [9], in assay [17], in assay [11] and in [15] was inactive. The Potency in assay [10] was 12.3 µM (active). Also, the Potency result in assay [12], in assay [14], in assay [18], in [16] and in assay [19] was “inactive” each time.

(Values after PubChem BioAssay (Tox21).)
